Sfp inh: qHTS Assay for Inhibitors of Bacillus subtilis Sfp phosphopantetheinyl transferase (PPTase); Potency, µM, without a hit: largest response in the series, negative = inhibition, actives largely listed as inhibitors; 4'-phosphopantetheinyl transferase ffp (Bacillus subtilis), Q9F4F7; AID 1490, 2009; hit rate 3.5% among 310,000; Biochemical Sfp PPTase activity, qHTS;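 also: the enzyme is Sfp with the accession as filed and its product quenches rhodamine fluorescence; 0% = enzyme reaction without inhibitor and -100% = no enzyme wells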
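Fluorescence-quenching assay: 15 nM Sfp-PPTase preincubated 15 min at room temperature with compound, then 5 uM rhodamine-CoA and 12.5 uM BHQ-2-labelled YbbR peptide added. Fluorescence (ex 525/em 598 nm) read at start and after 30 min; difference gives rate.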
HP1b binding inh: HTS for Inhibitors of HP1-beta Chromodomain Interactions with Methylated Histone Tails; hit rate 0.56% among 390,000; AlphaScreen HP1-beta / biotin-H3K9me3 peptide binding; Chromobox protein homolog 1 (Homo sapiens), P83916; Potency, µM (top dose mostly 114 µM), inactives show top-dose activity change, negative = inhibition, hits mostly inhibitors; also: nearly all actives have a fitted effect of over 70% in size
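Compound inhibition of the preformed complex between 50 nM HP1-beta and 50 nM biotinylated H3K9me3 peptide was read by AlphaScreen. Buffer was PBS pH 7.4 with 0.01% Tween-20. Incubations ran 30 min at room temperature, with 10 ug/mL donor/acceptor beads.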
JMJD2A Tudor: qHTS Assay for Inhibitors of JMJD2A-Tudor Domain; AlphaScreen JMJD2A-Tudor / H3K4me3 peptide binding; hit rate 4.4% among 390,000; Potency, µM (highest dose often 114 µM), inactives show at the top dose activity change, negative = inhibition, usual class: inhibitors; also: % is scaled to controls: 0 for no effect and ±100 for the full control effect; nearly all actives have a fitted effect of over 50% in size
Target sequence (O75164 whole entry, looked up, the tested form may be a part): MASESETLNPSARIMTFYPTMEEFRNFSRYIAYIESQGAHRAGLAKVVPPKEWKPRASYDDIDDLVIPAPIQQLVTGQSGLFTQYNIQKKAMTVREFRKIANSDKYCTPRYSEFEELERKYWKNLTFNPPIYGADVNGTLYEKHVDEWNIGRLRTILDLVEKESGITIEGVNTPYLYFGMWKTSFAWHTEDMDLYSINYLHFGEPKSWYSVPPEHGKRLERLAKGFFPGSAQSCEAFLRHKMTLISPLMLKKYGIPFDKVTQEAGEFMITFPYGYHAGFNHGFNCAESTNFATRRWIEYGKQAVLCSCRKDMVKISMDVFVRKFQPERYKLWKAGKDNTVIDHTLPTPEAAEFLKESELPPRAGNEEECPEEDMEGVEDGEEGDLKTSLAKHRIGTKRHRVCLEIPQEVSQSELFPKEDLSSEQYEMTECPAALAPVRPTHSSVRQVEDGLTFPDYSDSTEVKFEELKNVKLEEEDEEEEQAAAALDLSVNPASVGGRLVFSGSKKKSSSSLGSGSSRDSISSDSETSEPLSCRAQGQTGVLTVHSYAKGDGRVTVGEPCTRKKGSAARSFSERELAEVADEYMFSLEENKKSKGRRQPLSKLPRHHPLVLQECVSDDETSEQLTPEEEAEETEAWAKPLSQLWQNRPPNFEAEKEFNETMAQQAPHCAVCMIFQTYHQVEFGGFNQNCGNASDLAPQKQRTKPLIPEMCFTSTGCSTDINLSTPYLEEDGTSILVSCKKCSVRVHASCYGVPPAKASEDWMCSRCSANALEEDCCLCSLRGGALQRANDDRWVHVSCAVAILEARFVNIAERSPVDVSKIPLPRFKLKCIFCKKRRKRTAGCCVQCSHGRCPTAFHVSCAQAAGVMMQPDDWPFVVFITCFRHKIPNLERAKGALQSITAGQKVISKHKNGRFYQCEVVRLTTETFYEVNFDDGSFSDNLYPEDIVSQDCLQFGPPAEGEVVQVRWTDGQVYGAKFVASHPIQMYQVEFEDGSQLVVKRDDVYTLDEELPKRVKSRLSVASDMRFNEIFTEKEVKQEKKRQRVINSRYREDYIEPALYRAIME
TDP1 block: qHTS Assay for Inhibitors of Tyrosyl-DNA Phosphodiesterase (TDP1). recombinant TDP1, AlphaScreen DNA substrate cleavage. hit rate 0.28% among 350,000. Tyrosyl-DNA phosphodiesterase 1 (Homo sapiens), Q9NUW8. AID 485290, 2010. Potency, µM (highest dose often 130 µM), without a hit: top-dose activity change, negative = inhibition, usual class: inhibitors; also: % is scaled to controls: 0 for no effect and ±100 for the full control effect; nearly all actives have a fitted effect of over 40% in size
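Recombinant E. coli-expressed Tdp1 (1 nM) preincubated with compound 15 min at RT, then 5'-biotin/3'-phosphotyrosine-FITC DNA substrate (15 nM) added for 5 min. AlphaScreen beads (10 ug/ml) added, 10 min RT; tyrosine-FITC cleavage read as signal loss.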
BAZ2B inh: qHTS Assay for Inhibitors of BAZ2B. Potency, µM (highest dose often 114 µM), without a hit: top-dose activity change, negative = inhibition, most hits filed as inhibitors. hit rate 4.4% among 360,000. Bromodomain adjacent to zinc finger domain protein 2B (Homo sapiens), Q9UIF8. AlphaScreen BAZ2B-H3K14Ac peptide displacement; also: % is scaled to controls: 0 for no effect and ±100 for the full control effect; nearly all actives have a fitted effect of over 60% in size
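Inhibition is scored as reduced AlphaScreen emission. The BAZ2B/b-H3(5-23)K14Ac complex (50 nM each) in PBS pH 7.4, 0.01% Tween-20 meets compound (up to 110 uM) for 30 min at RT before bead addition.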
G9a inh: qHTS Assay for Inhibitors of Histone Lysine Methyltransferase G9a; G9a H3K9 monomethylation, AlphaScreen, 2 h; Potency, µM (series often up to 102 µM), for the others: at the top dose activity, negative = inhibition, actives largely listed as inhibitors; hit rate 8.8% among 350,000; also: % is scaled to controls: 0 for no effect and ±100 for the full control effect; nearly all actives have a fitted effect of over 75% in size
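Enzyme 20 nM + cpd, 15 min RT; add b-H3K9 pep 500 nM / SAM 20 uM; 2 h RT; anti-H3K9me1 Ab 0.5 ug/mL + SA donor / anti-rabbit acceptor beads 20 ug/mL each, 10 min; AlphaScreen read.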
* = called active by the depositor; ? = inconclusive; nt = not tested or not shown; ! = not confirmed by another sample; [ ] = another dose, or the depositor's remark. Shown are actives, neighbours in structure and some others; about 12% of the full set was active somewhere. Calls follow the shape of the dose curve; as a rule, active = well fitted curve in the direction sought with a large enough effect; inconclusive = small, poorly fitted or top-dose-only effect, or another doubt; inactive = no such curve, though single readings can be large; an effect the other way counts as inactive or inconclusive. Potency is read from the fitted curve at half-maximal effect.

SMILES | Sfp inh | HP1b binding inh | JMJD2A Tudor | TDP1 block | BAZ2B inh | G9a inh
c1ccc(N2CCN(Cc3ccnc4ccccc34)CC2)cc1 | -9% | 25% | 56µM* | 6% | ? | 4.5µM*
O=C(Nc1ccc(CN2CCOCC2)cc1)c1ccc2ccccc2c1 | 2% | 12% | -16% | 3% | -14% | nt
COC(=O)c1[nH]c2c(c1C)C(=O)CC(c1ccc(OC)c(OC)c1)C2 (stereo not given) | -7% | 17% | -14% | nt | -19% | 6%
COc1cc2c(cc1OC)CN(Cc1cccs1)CC2 | -23% | ? | 3.2µM* | -1% | -39% | ?
CCC(=O)c1ccc2c(c1)N(CCCN1CCN(CCO)CC1)c1ccccc1S2 | 79µM* | nt | nt | nt | nt | ?
O=C(Nc1cccc(Cl)c1N1CCCC1)c1cccc(-c2cc3ccccc3oc2=O)c1 | 7% | 44% | 0% | 4% | 10% | 35µM*
O=C(Cc1c(F)cccc1Cl)Nc1cc(S(=O)(=O)N2CCOCC2)ccc1N1CCOCC1 | nt | 33% | -19% | nt | -6% | 50µM*
CCOc1ccccc1C1CC(=O)NC(C)=C1C(=O)OC1CCCCCC1 (stereo not given) | nt | 15% | -21% | -4%[12.3 µM] | -8% | -33%[59 µM]
Cc1ccc(-n2nc(C(=O)N3CCN(c4cccc(C(F)(F)F)c4)CC3)c3c4ccccc4n(C)c3c2=O)cc1 | nt | 26% | -11% | 2% | nt | -13%[59 µM]
O=[N+]([O-])c1cccc2c(S(=O)(=O)N3CCOCC3)cccc12 | -4% | 0% | -35% | 20µM* | ? | nt
CCOC(=S)SCc1cn2ccc(C)cc2n1 | -14% | 4% | -27% | 8% | -37% | -44%[59 µM]
COCCNC(=O)C1CCN(Cc2cccc(OCc3ccccc3)c2)CC1 | -9% | ? | 0.79µM* | nt | ? | 22%[0.501 µM]
CC(C)NCC(O)c1ccc2ccccc2c1 (stereo not given) | 13% | 45% | -6% | 6% | 11% | -49%[59 µM]
COc1cccc(C(=O)NC2CCN(CC(=O)Nc3ccccc3Cl)CC2)c1 | 5% | 2% | -10% | nt | 6% | -3%[2.33 µM]
CSc1nnc(NC(=O)c2nc(S(=O)(=O)Cc3cccc(C)c3)ncc2Cl)s1 | -15% | 22%[57 µM] | ? | 6% | 4% | 4.5µM*
Clc1nssc1=Nc1nncs1 | nt | ? | 22µM* | -5% | 50µM* | 0%[0.501 µM]
Cc1oc(-c2ccccc2)cc1C(=O)Nc1cccc(/C=C\C(=O)O)c1 | -2% | 12% | -22% | 5% | -35% | 45µM*
O=[N+]([O-])c1cccc2c(S(=O)(=O)N3CCCCC3)cccc12 | -3% | ? | ? | 5% | 71µM* | 56µM*
COc1cccc(/C=N/n2c(-c3cc(C)[nH]n3)n[nH]c2=S)c1O | 2.2µM* | 10% | 2.8µM* | 3% | ? | nt
COc1ccc(C(=O)N2CCC3(CCCN(Cc4ccccc4OC)C3)CC2)cc1 | 9% | nt | nt | nt | nt | -4%[12.7 µM]
CC(C)S(=O)(=O)CC(=O)c1ccc(Cl)cc1 | 6% | 28% | -8% | 2% | 1% | 13%
COC(=O)c1cccc(NC(=O)CSc2nc(O)c(-c3ccccc3)c(=O)[nH]2)c1 | 16% | 22% | -24% | nt | ? | 71µM*
CN(C)S(=O)(=O)c1cccc(-c2csc(=Nc3ccccc3)n2CCCN2CCOCC2)c1 | -2% | ? | 50µM* | 7% | 32µM* | 50µM*
CC(=O)c1ccc(N2CCN(S(=O)(=O)c3c(C(=O)N4CCCC4)c(C)n(C)c3C)CC2)cc1 | 3% | 14% | -25% | 2% | -11%[57.1 µM] | ?
O=C(Nc1ccccc1)OC1CC2CC1C1CCCC21 (stereo not given) | -1% | 125% | 21% | 0% | 55% | 186%
SMILES | Sfp inh | HP1b binding inh | JMJD2A Tudor | TDP1 block | BAZ2B inh | G9a inh
C[C@@H]1CN(Cc2nc(-c3ccc(Cl)cc3)no2)C[C@H](C)O1 | -1% | 46% | 5% | -5% | -2% | nt
COc1ccc(/C=N/Nc2nc(Nc3ccccc3)nc(N3CCCC3)n2)cc1 | -3% | 41% | -15% | 5% | nt | 10%
O=C(NCc1ccco1)C1CCCN(c2nnc(-n3cccc3)s2)C1 (stereo not given) | 4% | ? | 56µM* | -14% | ? | -5%
CCC(C)CC(C)CC(C)C(=O)/C=C(/O)C(C)CC(C)C/C=C/C(C)C(O)C(C)C(O)CC1CCC(C)(C)O1 (stereo not given) | 0% | nt | nt | 3% | nt | nt
CN1CCN(S(=O)(=O)c2cccc(C(=O)Nc3ccccc3N3CCCC3)c2)CC1 | 9% | 2% | -13% | 5% | -29% | ?
O=C(NCCCCc1ccccc1)C1CC(c2cc(C(F)(F)F)cc(C(F)(F)F)c2)=NO1 (stereo not given) | 23% | 30% | -11% | 2% | 2% | 9%[12.7 µM]
Cc1ccc(NS(=O)(=O)c2cc([N+](=O)[O-])ccc2NNC(=S)Nc2cc(C)ccc2C)c(C)c1 | -72% | ? | 40µM* | 8% | 32µM* | 2.5µM*
COc1ccc(NC(=O)CSc2nnc3scc(-c4ccc(Cl)cc4)n23)cc1 | nt | 74% | -4% | nt | 3% | 35%[59 µM]
Fc1ccc(CN2CCc3nc(N4CCN(c5ccccc5F)CC4)ncc3C2)c(F)c1 | nt | 13% | -9% | 1% | -9% | 8%[59 µM]
CCOc1ccc2[nH]c(=O)c(CN(Cc3nnnn3Cc3ccco3)C3CCCCC3)cc2c1 | 4µM* | 2% | -27% | nt | 45µM* | ?
CCCCNc1cc(C)nc(NCc2ccccc2)n1 | -15% | -4% | ? | 2% | -24% | -17%
CCCC[C@@H](C=O)NC(=O)[C@H](CC(C)C)NC(=O)[C@H](CC(C)C)NC(C)=O | 19% | nt | nt | 9% | nt | 33%[59 µM]
COc1ccc(CCCN2CCC(CN3C(=S)NC[C@@H]3Cc3ccccc3)CC2)cc1OC | nt | -7% | ? | nt | nt | nt
O=C(O)CC(NC(=O)C12CC3CC(CC(C3)C1)C2)c1cc([N+](=O)[O-])ccc1Cl (stereo not given) | -17% | -1% | 56µM* | 3% | -38% | -15%
COc1cccc(N2C(=NC(=O)CCc3ccccc3)SC3CS(=O)(=O)CC32)c1 (stereo not given) | -2% | 26% | -8% | 2% | -11% | 45%
NNC(=O)c1ccccc1CO | nt | 27% | -11% | nt | nt | nt
NC(=S)NNc1c(F)c(F)c(F)c(F)c1F | 40µM* | ? | ? | 6% | -21% | 35µM*

Compound activity as filed in PubChem.
